Assay outcomes as filed in PubChem.
HT1080 IDH1KD tx: kills HT-1080 cells with IDH1 knockdown | HT-1080 IDH1 knockdown viability, ATP luminescence, 48 h | Potency, µM (highest dose often 46.1 µM), without a hit: top-dose activity, negative = toxicity, most hits filed as cytotoxic | 2% of 360,000 active;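 further: potency means the concentration at half of the fitted maximal effect; 0% = DMSO wells and -100% = cell-free medium wells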
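HT-1080-IDH1KD cells (IDH1 knocked down), 750/well in RPMI with 5% FBS, treated with compound 48 h at 37 degrees C. Viability by CellTiter-Glo luminescence, normalised to DMSO and no-cell wells; concentration-response curves classed.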
HT1080-NT tox: kills 2HG-producing HT-1080-NT fibrosarcoma cells. HT-1080-NT fibrosarcoma viability, CellTiter-Glo ATP luminescence, 48 h. Potency, µM (doses to about 46.1 µM), for the others: at the highest dose activity, negative = less viability, most hits filed as cytotoxic. 1.6% of 360,000 active. AID 686970;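 further: NT is the 2HG producing partner of a matched IDH1 knockdown line; potency means the concentration at half of the fitted maximal effect; 0% = DMSO-treated cells and -100% = media-only wells without cells; nearly all actives have a fitted effect of over 55% in size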
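Toxicity toward the 2HG-producing NT line was scored as %Activity, normalised to DMSO and no-cell wells, from CellTiter-Glo luminescence after 48 hours' treatment.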
DT40 TDP1 no CPT: qHTS for Inhibitors of human tyrosyl-DNA phosphodiesterase 1 (TDP1): qHTS in cells in absence of CPT | DT40 Tdp1-/- hTDP1 cells, no CPT, ATP luminescence, 48 h | Potency, µM (top dose mostly 46.2 µM), without a hit: at the top dose activity change, negative = growth inhibition, actives largely listed as inhibitors | 15% of 420,000 active | AID 686978, 2013; further: potency means the concentration at half of the fitted maximal effect; nearly all actives have a fitted effect of over 55% in size
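Stably hTDP1-transfected Tdp1-null chicken DT40 cells were treated with library compounds minus camptothecin and grown for at least 48 hr at 37 °C, after which cellular ATP was quantified by luminescence.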
ELG1 DNA repair: inhibitors of ELG1-dependent DNA repair in HEK293T cells | HEK293T ELG1-luciferase reporter, luminescence, 16 h; DNA damage induced by 5-fluorouridine | Potency, µM (series often up to 46.1 µM), inactives show at the highest dose activity change, negative = inhibition, actives largely listed as inhibitors | 2.3% of 330,000 active | AID 504467; further: potency means the concentration at half of the fitted maximal effect; nearly all actives have a fitted effect of over 55% in size
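DMSO vehicle served as the neutral condition. Each well held 2,000 cells given 5-fluorouridine plus compound; after 16 hr at 37 °C/5% CO2, ONE-Glo was added and luciferase measured 30 min later.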
DT40 TDP1 CPT: growth inhibition of DT40 Tdp1-/-;hTDP1 cells with camptothecin (screen for TDP1 inhibitors); chicken DT40 Tdp1-/-;hTDP1 cells + 20 nM CPT, ATP luminescence, 48 h; Potency, µM (highest dose often 46.2 µM), for inactives: top-dose activity change, negative = growth inhibition, actives largely listed as inhibitors; 12% of 420,000 active; AID 686979; further: potency means the concentration at half of the fitted maximal effect; nearly all actives have a fitted effect of over 55% in size
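Chicken DT40 Tdp1-/- cells stably complemented with human TDP1 were seeded at 400 cells/well in medium containing 20 nM camptothecin, exposed to pin-transferred compounds, and grown at 37 °C for at least 48 hr. Viability was read as ATP luminescence.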
IL-1B inflam inh: inhibitors of inflammasome signaling (IL-1 beta secretion) | THP-1 LPS/ATP IL-1B secretion, AlphaLISA, 16 h; active compounds read low | activity change, % at 57.5 µM | 4.7% of 360,000 active | AID 743279; in the data active means activity change below about -50%; inconclusive means mostly about -30% to -49%
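Secreted IL-1B measured by AlphaLISA bead assay after 16 h compound exposure of THP-1 cells; compounds (final up to 57.5 uM) added 1 h before LPS (250 ng/mL) and ATP (1.25 mM) stimulation; lower signal means less secretion.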
Active calls of the source: *. Rows were chosen to be rich in hits. Some 19% of all compounds tested hit in one or more screens of this group. Unless noted, the call rests on the fitted dose curve; in most records, active means well fitted curve in the direction sought with a large enough effect; inconclusive means small, poorly fitted or top-dose-only effect, or another doubt; inactive means no such curve, though single readings can be large; an effect the other way counts as inactive or inconclusive. Unless noted, on the % scale 0 is the no-effect control and ±100 the full control effect.

`CCN(CC)c1ccc(N=Cc2c(O)n(-c3ccc(Cl)cc3)c(=O)[nH]c2=O)cc1` gave HT1080 IDH1KD tx 0.5%, HT1080-NT tox 10.7%, DT40 TDP1 no CPT inconclusive, ELG1 DNA repair 1.4%, DT40 TDP1 CPT 20.6µM* and IL-1B inflam inh 46.0.
`CC(N)CCCC(C)(C)O` (centres undefined) gave DT40 TDP1 no CPT -6.4% and DT40 TDP1 CPT 0.0%.
Screening CNC(C)CC1CCCCC1 (centres undefined) returned DT40 TDP1 no CPT -14.0% and DT40 TDP1 CPT -3.5%.
`Cn1c(=O)cc(SCC(=O)N2CCC3(CC2)OCCO3)c2ccccc21` gave HT1080 IDH1KD tx -13.3%, HT1080-NT tox -16.8%, DT40 TDP1 no CPT inconclusive, ELG1 DNA repair inconclusive, DT40 TDP1 CPT -23.1% and IL-1B inflam inh -26.7.
CC1=C[C@H](O)CC(C)(C)[C@H]1/C=C/C(C)=C/C=C/C(C)=C/C=C/C=C(C)/C=C/C=C(C)/C=C/C1=C(C)C[C@@H](O)CC1(C)C was read as DT40 TDP1 no CPT inconclusive and DT40 TDP1 CPT -75.4%.
Screening O=C(CCN1CCN(c2ccccc2)CC1)c1ccc(Br)cc1 returned HT1080 IDH1KD tx 1.3%, HT1080-NT tox 4.7%, DT40 TDP1 no CPT 5.8µM*, ELG1 DNA repair 7.9%, DT40 TDP1 CPT 9.2µM* and IL-1B inflam inh -16.9.
`CCOc1ccc(CCNC(=O)c2ccc(-n3c(C)cc4c3CCCC4)cc2)cc1OCC` gave DT40 TDP1 no CPT 11.6µM* and DT40 TDP1 CPT 11.6µM*.
O=C(OCc1c(-c2ccccc2)ncc2ccccc12)c1ccc(C(F)(F)F)cc1 was read as HT1080 IDH1KD tx 6.8%, HT1080-NT tox 8.3%, DT40 TDP1 no CPT 5.8µM*, ELG1 DNA repair inconclusive, DT40 TDP1 CPT inconclusive and IL-1B inflam inh 17.8.
`CCOc1ccc(N=Cc2c(O)n(CCc3ccc(OC)c(OC)c3)c(=O)[nH]c2=O)cc1` gave HT1080 IDH1KD tx 2.9%, HT1080-NT tox 2.8%, DT40 TDP1 no CPT 16.4µM*, ELG1 DNA repair -12.8%, DT40 TDP1 CPT inconclusive and IL-1B inflam inh 9.2.
`Cc1cc2oc(=O)cc(-c3cc4ccccc4o3)c2cc1OC(=O)N(C)C` gave HT1080 IDH1KD tx -0.9%, HT1080-NT tox -12.6%, DT40 TDP1 no CPT inconclusive, ELG1 DNA repair -17.9%, DT40 TDP1 CPT 14.6µM* and IL-1B inflam inh 24.0.
For CN(C)C(=S)SSC(=S)N(C)C the results were HT1080 IDH1KD tx inconclusive, HT1080-NT tox inconclusive, DT40 TDP1 no CPT 0.146µM*, ELG1 DNA repair inconclusive, DT40 TDP1 CPT 0.146µM* and IL-1B inflam inh 24.1.
Cc1ccc(N2CCN(C(=O)C3CCC(CNS(=O)(=O)c4ccc(Br)s4)CC3)CC2C)cc1 (centres undefined) was read as DT40 TDP1 no CPT 4.61µM* and DT40 TDP1 CPT 7.31µM*.
`CCCCCNc1c(C(=O)OCC)c(=O)[nH]c2ccccc12` gave HT1080 IDH1KD tx -13.9%, HT1080-NT tox -10.4%, DT40 TDP1 no CPT 13µM*, ELG1 DNA repair inconclusive, DT40 TDP1 CPT inconclusive and IL-1B inflam inh 1.0.
O=C(Cc1ccccc1)Oc1ccc([N+](=O)[O-])cc1 was read as HT1080 IDH1KD tx -0.4%, HT1080-NT tox 0.5%, DT40 TDP1 no CPT -19.7%, ELG1 DNA repair 4.7%, DT40 TDP1 CPT -22.6% and IL-1B inflam inh 8.5.
Screening COc1ccccc1-n1c(/C=C/c2ccccc2)nc2ccccc2c1=O returned DT40 TDP1 no CPT 25.9µM* and DT40 TDP1 CPT inconclusive.
Screening O=C(O)Cn1cc(/C=C2\C(=O)NC(=O)N(Cc3ccco3)C2=O)c2ccccc21 returned HT1080 IDH1KD tx -13.2%, HT1080-NT tox 1.8%, DT40 TDP1 no CPT inconclusive, ELG1 DNA repair 10.2%, DT40 TDP1 CPT 0.731µM* and IL-1B inflam inh 4.9.
`COC(=O)C1=C(c2ccc(OCc3ccccc3)cc2)C[C@@H]2CC[C@H]1N2C(=O)NCc1ccccc1C(F)(F)F` gave HT1080 IDH1KD tx 0.5%, HT1080-NT tox -4.0%, DT40 TDP1 no CPT 11.6µM*, DT40 TDP1 CPT 16.4µM* and IL-1B inflam inh -2.7.
Screening O=C1c2ccccc2-c2cc3ccccc3cc21 returned HT1080 IDH1KD tx -1.7%, HT1080-NT tox 4.9%, DT40 TDP1 no CPT inconclusive, DT40 TDP1 CPT -24.7% and IL-1B inflam inh -9.3.
For O=P(O)(O)C(Cl)(Cl)P(=O)(O)O the results were DT40 TDP1 no CPT 0.1% and DT40 TDP1 CPT 12.7%.
`CC(C(=O)Nc1ccc(Br)cc1C(=O)c1ccccc1)N1CCCCC1` (centres undefined) gave HT1080 IDH1KD tx -11.1%, HT1080-NT tox -3.6%, DT40 TDP1 no CPT inconclusive, ELG1 DNA repair 2.2%, DT40 TDP1 CPT -29.5% and IL-1B inflam inh -22.1.
`COC(=O)C1=C(c2ccc(OC(F)(F)F)cc2)C[C@@H]2CC[C@H]1N2C(=O)N1CCC(C)CC1` gave HT1080 IDH1KD tx inconclusive, HT1080-NT tox inconclusive, DT40 TDP1 no CPT 5.8µM*, ELG1 DNA repair 0.9%, DT40 TDP1 CPT 6.51µM* and IL-1B inflam inh 0.0.
Screening CC(C)(C)NCc1cccn1-c1sc2c(c1C#N)CCCC2 returned HT1080 IDH1KD tx 5.3%, HT1080-NT tox -0.4%, DT40 TDP1 no CPT -29.2%, ELG1 DNA repair -17.6%, DT40 TDP1 CPT inconclusive and IL-1B inflam inh -18.1.
CNC1[C@@H](O)C(OC2C(N)C[C@H](N)[C@@H](O[C@@H]3OC(C(C)O)C(O)C(O)C3N)C2O)OC[C@]1(C)O (some centres undefined) was read as DT40 TDP1 no CPT -13.0% and DT40 TDP1 CPT inconclusive.
For COc1cc(C)c(-c2nc(CN3C[C@@H]4C[C@@H](C3)c3cccc(=O)n3C4)c(C)o2)cc1C the results were HT1080 IDH1KD tx -12.8%, HT1080-NT tox -20.3%, DT40 TDP1 no CPT inconclusive, ELG1 DNA repair -4.7%, DT40 TDP1 CPT inconclusive and IL-1B inflam inh -114.7*.
